In all, about 33,000 sequences were measured (“E-score (-0.5 to 0.5)”: median about -0.0014, highest 2% from about 0.25 on). This is one part of a sample in which the highest values are shown more often than they occur.
Molecular target: T1, Cad1 (UniProt P24813)
T1 sequence: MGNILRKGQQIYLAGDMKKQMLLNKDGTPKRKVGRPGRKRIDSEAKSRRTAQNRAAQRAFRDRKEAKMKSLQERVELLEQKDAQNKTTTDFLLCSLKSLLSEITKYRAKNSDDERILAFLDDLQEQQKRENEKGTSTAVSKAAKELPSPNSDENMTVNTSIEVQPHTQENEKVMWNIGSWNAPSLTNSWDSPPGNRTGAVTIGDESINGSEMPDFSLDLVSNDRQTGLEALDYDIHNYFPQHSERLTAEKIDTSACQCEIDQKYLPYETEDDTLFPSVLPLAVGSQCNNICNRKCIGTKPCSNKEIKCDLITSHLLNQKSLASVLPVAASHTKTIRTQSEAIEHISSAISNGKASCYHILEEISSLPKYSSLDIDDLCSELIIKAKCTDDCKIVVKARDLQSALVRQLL
Test: PBM E-score (8-mer binding enrichment) (E-score (-0.5 to 0.5)); higher = stronger / more preferred TF binding
Conditions: protein concentration: 100 nM; construct: GST-full length
How it was run: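 Yeast transcription factors carrying a GST tag, as full-length proteins or DNA-binding domains, were produced by PURExpress in vitro transcription/translation. About 100-200 nM protein was applied to universal all-10-mer Agilent arrays, double-stranded by primer extension on fresh or once-stripped slides. Bound protein was detected with fluorescent anti-GST, and scans were normalised with masliner. The Universal PBM Analysis Suite gave each ungapped eight-base word, pooled with its reverse complement, an E-score, a modified Wilcoxon-Mann-Whitney statistic.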

Sequence	PBM E-score
ATTTTTCC	0.0266
GCCGCAAC	0.0201
AAATCCAA	0.115
CTGTTAAC	0.258
CTCCATGA	0.0675
ACTCGAGT	0.311
CTTACAAC	0.118
AGATAGAC	0.0347
ATTCAATC	0.263
CAGGTTAC	-0.0155
ACTAAGCT	0.223
CGAAGCTC	-0.231
AATTTTTC	0.145
GTTGTACA	0.286
CAACTGTC	0.0813
CCACACGC	0.131
CGCGATTC	0.268
GTCGATTA	0.115
AATTAGGA	0.0377
CCATATGA	-0.0943
AAGCCGGT	-0.024
CGTTGGTA	0.141
CTTTGTTC	0.0827
AGAAAGCC	-0.051
CGCTACTA	0.276

Sequence	PBM E-score
CGTAACTA	-0.001
GGAAGCGA	-0.0787
TATAGGAA	0.127
TCTTACAA	0.0371
CCGCGCGC	0.144
CGCACTAA	0.155
CACCGAAA	0.12
CAGCTAAA	-0.121
ACTAATCC	0.242
AAGCGCGA	0.101
AGAACAAA	0.247
AGCGCGCC	0.082
GGTCTCAA	-0.0801
CTGACATA	0.205
AACTAGCC	-0.0573
GCTTACCC	0.034
ACATGGAT	0.0578
AACCGGTA	-0.0764
ATTTCGAC	-0.0837
ATTCAATG	0.114
CCAATTGA	0.0388
AATCGAAG	0.182
ATTCCCGG	0.296
AGTAACAA	0.082
AGTCGACG	0.296

Sequence	PBM E-score
TGGGAACA	-0.0827
AAGTCGAA	-0.0588
CTCCACCA	-0.193
ATGTAAGA	0.227
CCGCGAAG	0.12
ATAACAAT	0.0624
GATATTAA	0.187
CCCTACCG	-0.112
AGTACTTA	-0.0184
AATTACAT	0.354
CGTAATCA	0.336
TACCACTA	-0.0282
GAAGATTA	0.181
CAGAATGG	-0.00601
GATTAGTA	0.31
ACAAAGTG	0.0733
ATATATTA	0.368
TATTAGAA	0.24
GACTCAAA	-0.0319
AACCCTCG	-0.0276
AAATATAT	0.305
ATAAGCTA	-0.0126
AGCGCTTA	0.336
ACGCGCTA	0.109
AACAATAA	0.211

Sequence	PBM E-score
CGTTGAAG	-0.178
CTATATCC	-0.0465
AGGTAAAT	-0.00978
AAGCGCTT	0.421
GCGATCGA	0.248
ACCAAAAT	0.0849
ACATAACT	0.0912
CTAAGATA	-0.0701
AATTTTCC	0.26
GTATAATA	0.283
GCAACGAA	0.275
GGTGCAGA	-0.217
GGTTTCAC	0.00803
GTTTATCA	0.173
AGTCGACC	0.107
ACACAGCA	0.076
GCTGCCCC	-0.107
GATACACA	0.0908
CCGTTCCC	-0.0828
AATCGATA	0.288
CGTACACG	0.0454
AATAATAT	0.208
CACAAATC	0.126
TGTGTTAA	0.19
AACTAAAA	0.133

Sequence	PBM E-score
ATATCAAT	0.253
AATTAAGT	0.181
GTGTTTAA	0.233
CACGCGAG	0.239
TATTAAGA	0.0149
ACTTTCTA	-0.028
AAACCCAG	0.0892
AGATGGGA	-0.204
CTTTAGTA	0.174
AAGTTGCT	0.0232
CGAAGAGA	0.106
CATTAGTC	0.217
ATAGGCGC	0.0733
AACGCCGG	-0.0998
AAGACAAG	0.0865
ATTATCAC	0.151
TAACATAA	0.287
GATTATAA	0.29
GACAAAGC	0.06
CCCTCGAC	-0.0126
AATCGGAA	0.211
ATAACTCC	0.0565
ACCTAATA	0.137
AATCGACC	-0.051
ACCACCAA	-0.0937

Sequence	PBM E-score
CGGCTGTA	-0.112
AAATTCAC	0.0164
GTGACTTA	0.1
AGAATACA	0.0745
CCTCCTTC	-0.165
CTCATGAC	-0.0193
CTATTAAC	0.141
AGGCTACT	-0.196
CAGTTGGG	-0.0373
CTAATTAC	0.199
CTATCTTA	0.0111
GATTAGGA	-0.0959
CGCGTGAG	0.269
TTATATAA	0.427
ATGCTTGC	-0.14
TGAGCGAA	0.123
GTTCGTAA	0.119
AATGCATG	0.254
CACGGAAG	-0.00842
ATTTCCAA	-0.03
CGCACACC	0.0191
CGTGCGAA	0.036
GCTTACCA	0.255
ATTTATAA	0.341
TATCATGA	0.16

Sequence	PBM E-score
AGGCTACA	0.00724
AAAATTAG	0.269
CCAGACAA	0.0234
AGATACAA	0.256
CCTGATTC	0.0985
AATGTAAC	0.0359
AGCATGCC	-0.111
CATTTTAC	0.198
TATACTAA	0.107
CCGAAGAA	0.00754
ATGTCTGA	0.129
TACGAAAA	0.0721
GTTTATAA	0.264
AAGCGCGG	-0.0419
AATTTTAT	0.295
ACGCTGAT	0.166
AATATAAT	0.18
CGCGCGGA	0.212
CGTAACAA	0.0611
ATGTAATC	0.168
AGGTAAAG	0.267
ACCCGGCG	-0.12
ATTATGTA	0.311
ACCCGCGC	0.256
AATATAGT	0.281

Sequence	PBM E-score
GTGTCAAA	0.163
CCGGAGAC	0.036
GGTATACA	0.0215
AAAGGACT	-0.224
ATTTCTCC	-0.0308
ATAACGAC	0.189
AGCTAGCA	-0.0255
ACCTTTAG	-0.142
GTAATTTA	0.267
AATTTTAA	0.249
GATTGAGC	0.0444
ATAAGAAA	0.209
ACTGTAAT	0.111
AGACGCCT	-0.1
ACAAACAG	0.0175
TAATTTGA	0.106
GATACTGA	0.14
ATTCGTTA	0.158
CTTACATC	-0.00465
ATTGTCAA	0.084
ATAGCTAG	-0.106
CCGCCCTA	-0.00222
GCCACAGC	-0.115
ACGGATCC	-0.0362
ACTAATAT	0.302

Sequence	PBM E-score
CCTATTAA	-0.00224
AGTTGGAT	-0.0953
CTAATTTA	0.199
ATATTAGA	0.197
CGCAGACA	0.122
ATATTTAC	0.228
ATATAATA	0.261
ACGTGGAG	-0.0145
GTATTTAA	0.0263
GGCTGACA	0.313
GCCAACAA	-0.0504
CCCGCGGA	0.0649
GTGACTGA	0.157
GGCGCGCC	0.172
ACCCACTA	0.107
AAGATCCA	-0.089
ACTACCGG	-0.231
CTACTACA	0.196
GTTACGTA	0.0792
AGCAACGG	0.0958
CATGCCAG	-0.0523
TGCGCGCA	0.301
AACCAGTT	0.27
TGTGGCAA	0.0896
AATTATGT	0.167

Sequence	PBM E-score
CGAGCGTA	0.0172
AGGACACC	0.00026
TGTATTAA	-0.00939
CCTCGAAC	-0.0906
GCATTAAA	0.103
AGCGCAAA	0.189
ATGTAATA	0.334
AGTAGCCA	-0.282
ATTTGTCG	0.147
GCGCGCGA	0.265
CCCGCGGC	0.0319
ACTGATTC	-0.0134
TACAACTA	0.0174
AAGAACCA	-0.00253
ACTAAGCA	0.181
CGATTGTC	0.174
ATCAGTTA	0.212
CGGGACTA	-0.22
GGGTCGTA	-0.236
ATACTTCA	-0.0179
AAGGCCAT	0.0298
TATACCAA	0.0311
CAAGCTTA	0.159
CATAGCAC	-0.0299
AGTATCTC	0.178

Sequence	PBM E-score
AGTGCGTC	-0.0502
TAAGTCCA	0.0496
ATCAATTC	-0.026
AAACTCAT	0.253
AACAATAC	0.135
ATATCATA	0.166
CGCGTTCC	0.132
AACCAATC	0.0878
GCATCGAC	-0.0789
ACGGACTC	-0.0126
GCATCCCA	-0.303
GTTACATA	0.253
CTTGGTAA	0.0981
AGACTTCG	-0.0445
CTAGCTAA	-0.0595
GTATTACA	0.234
GGCGCTTA	-0.0696
AATGTAAT	0.324
GCGCATTA	0.265
CAGCTGAG	0.0708
ATTTTCCG	0.304
GTTTATGA	0.142
CTGGCTGC	-0.0751
CGATTGCC	0.0433
AATACTAT	-0.0768

Sequence	PBM E-score
GTAAGCAA	0.345
ATGAGTAG	0.0743
TATATTAA	0.326
CCGGACTA	-0.0508
ATTCCTTC	0.105
ATAATCAA	0.157
CACAGCGA	0.133
AAACAATA	0.251
GTGATTAA	0.228
TGTTGCAA	0.228
CAAGCGCA	0.262
ATAAGCGG	0.0934
ACGCGTCA	0.198
CATTGAGA	-0.109
AGCTAGTG	-0.0897
TCTTAACA	0.0995
CTAATCAA	0.238
AATCGCAT	0.0873
GCGAGGCC	-0.113
ATCGTTCA	0.0567
AATATGGA	0.0714
CCCAGATA	-0.0901
AACGGATT	0.317
GCACGAAA	0.197
CGCTATTA	0.253

Sequence	PBM E-score
CACGTTTC	-0.176
AAATATAA	0.247
ATTCGTTC	0.09
ATACACTA	0.205
AAAATAAT	0.314
ATCCTAAA	-0.12
ATTAGGGC	-0.0576
CTGTCGAC	-0.0383
ACGCGCAA	0.206
GCGTAATA	0.142
ACATAACC	-0.0477
CTTATTAA	0.42
ACGCACTG	-0.0467
CGCGCACA	0.257
CATATTCG	0.129
ACGAAAAT	0.189
CTTCACGA	-0.199
ATTAGCAA	0.304
ATTTGTAC	0.119
CTCAACGA	-0.0873
ACTACTGC	-0.0336
AGTGATGC	-0.0338
CGTAGTAC	-0.00804
CACTAAAA	0.19
ACGTCGGG	-0.269

Sequence	PBM E-score
ATATTCAA	0.144
AATGCATA	0.0741
GCTTACGA	0.258
ATCAGCAG	0.191
TACTTATA	0.0796
CGTTAGTC	0.042
GTGACTCA	-0.0941
ATGCGCAG	-0.0137
TTACTAAA	0.374
CGAGACCA	-0.0428
CATTACAC	0.0518
CTATATAC	0.27
ACCTAATC	0.259
GGCGCTCA	0.149
CTAGCTTC	0.0393
GATCCGTA	-0.0959
GAATATTA	0.227
ACTAACTA	0.00503
ATTACACA	0.284

From the supplement of paper PMC3334620
